According to PubChem BioAssay (NCI):
This is part of a sample that, as a whole, favours compounds with a hit. Of some 83,000 tested, about 20% had one in any assay.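 Single-concentration screen, 48 h exposure, 96-well plates. Endpoint: percent growth. Below 10 = active.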 Activity calls are given as the source filed them.

How the values were obtained:
Experiment in all cases: NCI-60 one-dose screen, 48 h (100 = growth as untreated, 0 = no growth, -100 = all killed)
Conditions in all cases: 10 µM unless noted
NCI-H23 lung = tested on: NCI-H23 lung
NCI-H226 lung = tested on: NCI-H226 lung
NCI-H322M lung = tested on: NCI-H322M lung
HOP-62 NSCLC = tested on: HOP-62 NSCLC
NCI-H460 lung = tested on: NCI-H460 lung
HOP-92 NSCLC = tested on: HOP-92 NSCLC
NCI-H522 lung = tested on: NCI-H522 lung
A549/ATCC NSCLC = tested on: A549/ATCC NSCLC
786-0 renal = tested on: 786-0 renal
COLO 205 colon = tested on: COLO 205 colon
DU-145 prostate = tested on: DU-145 prostate
K-562 leukemia = tested on: K-562 leukemia
MALME-3M melanoma = tested on: MALME-3M melanoma
MDA-MB-231 breast = tested on: MDA-MB-231 breast
RXF 393 renal = tested on: RXF 393 renal
SF-268 CNS = tested on: SF-268 CNS
SF-295 CNS = tested on: SF-295 CNS
SF-539 CNS = tested on: SF-539 CNS
UACC-257 melanoma = tested on: UACC-257 melanoma
M14 melanoma = tested on: M14 melanoma

Measured: growth

CCN1C(=O)C(=C/C=C/c2ccccc2)C(=O)N(CC)C1=O
inactive: NCI-H23 lung 95.5% | NCI-H226 lung 94.5% | NCI-H322M lung 104% | HOP-62 NSCLC 97.8% | NCI-H460 lung 77.8% | HOP-92 NSCLC 116% | NCI-H522 lung 73.3% | A549/ATCC NSCLC 101% | 786-0 renal 106% | COLO 205 colon 93.8% | DU-145 prostate 76.4% | K-562 leukemia 79.4% | MALME-3M melanoma 82.5% | MDA-MB-231 breast 86.4% | RXF 393 renal 109% | SF-268 CNS 72.5% | SF-295 CNS 105% | SF-539 CNS 109% | UACC-257 melanoma 93.9% | M14 melanoma 82.5%

COc1cc(C=Nc2cccc(C(=O)O)c2)ccc1N(CCCl)CCCl
inactive: NCI-H23 lung 103% | NCI-H226 lung 92.7% | NCI-H322M lung 100% | HOP-62 NSCLC 118% | NCI-H460 lung 75.4% | HOP-92 NSCLC 101% | A549/ATCC NSCLC 96.6% | 786-0 renal 105% | COLO 205 colon 67.1% | DU-145 prostate 111% | K-562 leukemia 101% | MALME-3M melanoma 84.4% | MDA-MB-231 breast 106% | RXF 393 renal 99.4% | SF-268 CNS 113% | SF-295 CNS 98.3% | SF-539 CNS 102% | UACC-257 melanoma 85.1% | M14 melanoma 104%
active: NCI-H522 lung -3.21%

COc1ccc(/C=C\c2cc(OC)c(OC)c(OC)c2)cc1NS(=O)(=O)c1ccc(Cl)cc1
inactive: NCI-H23 lung 75.3% | NCI-H226 lung 70.9% | NCI-H322M lung 73.1% | HOP-62 NSCLC 83.9% | NCI-H460 lung 84.1% | HOP-92 NSCLC 37% | NCI-H522 lung 25.9% | A549/ATCC NSCLC 58.9% | 786-0 renal 78% | COLO 205 colon 73.6% | DU-145 prostate 94% | K-562 leukemia 36.8% | MALME-3M melanoma 59.5% | MDA-MB-231 breast 66% | RXF 393 renal 65.8% | SF-268 CNS 79.4% | SF-295 CNS 69.3% | SF-539 CNS 82.6% | UACC-257 melanoma 69% | M14 melanoma 62.4%

Nc1ccc2c(c1)Cc1cc(Br)ccc1-2
inactive: NCI-H23 lung 90.5% | NCI-H226 lung 95.4% | NCI-H322M lung 105% | HOP-62 NSCLC 101% | NCI-H460 lung 104% | HOP-92 NSCLC 78% | NCI-H522 lung 107% | A549/ATCC NSCLC 100% | 786-0 renal 108% | COLO 205 colon 117% | DU-145 prostate 109% | K-562 leukemia 92.2% | MALME-3M melanoma 118% | MDA-MB-231 breast 84% | RXF 393 renal 112% | SF-268 CNS 88% | SF-295 CNS 107% | SF-539 CNS 100% | UACC-257 melanoma 122% | M14 melanoma 118%

O=C1OCCC1Br (stereo not given)
inactive: NCI-H23 lung 103% | NCI-H226 lung 103% | NCI-H322M lung 97.7% | HOP-62 NSCLC 105% | NCI-H460 lung 105% | HOP-92 NSCLC 85.6% | NCI-H522 lung 83.9% | A549/ATCC NSCLC 99.8% | 786-0 renal 106% | COLO 205 colon 120% | DU-145 prostate 106% | K-562 leukemia 80.9% | MALME-3M melanoma 97.8% | MDA-MB-231 breast 103% | RXF 393 renal 114% | SF-268 CNS 108% | SF-295 CNS 105% | SF-539 CNS 95.6% | UACC-257 melanoma 83% | M14 melanoma 109%

C/C1=C/C(=O)O[C@@H]2C[C@@H](CC[C@H](C)/C=C\C=C\CC1)O[C@@](O)([C@@H]1CSC(=O)N1CO)C2
inactive: NCI-H23 lung 13.9% | NCI-H226 lung 46.1% | NCI-H322M lung 41.7% | NCI-H460 lung 26.9% | A549/ATCC NSCLC 20.3% | DU-145 prostate 22.9% | K-562 leukemia 22.2% | MALME-3M melanoma 14% | MDA-MB-231 breast 13.7% | SF-295 CNS 13.5% | UACC-257 melanoma 13.9% | M14 melanoma 34.5%
active: HOP-62 NSCLC -25.7% | HOP-92 NSCLC -82.5% | NCI-H522 lung -52.3% | 786-0 renal 6.79% | COLO 205 colon -55.5% | RXF 393 renal -35.4% | SF-268 CNS -37.7% | SF-539 CNS -3.61%

CC(C)OC(=O)[C@H](C)NP(=O)(Oc1ccccc1)C1CCCN(O)C1=O (stereo not given in full)
inactive: NCI-H23 lung 89.6% | NCI-H226 lung 70.9% | NCI-H322M lung 84.6% | HOP-62 NSCLC 111% | NCI-H460 lung 105% | HOP-92 NSCLC 104% | NCI-H522 lung 97.6% | A549/ATCC NSCLC 105% | 786-0 renal 94.3% | COLO 205 colon 93.1% | DU-145 prostate 98.1% | K-562 leukemia 94.2% | MALME-3M melanoma 43.6% | MDA-MB-231 breast 92.3% | RXF 393 renal 57.2% | SF-268 CNS 93.9% | SF-295 CNS 95.6% | SF-539 CNS 87.7% | UACC-257 melanoma 93.8% | M14 melanoma 66.5%

COC(=O)[C@@H](C)C[C@H](Cc1ccccc1)NC(=O)c1csc([C@@H](C[C@H](C(C)C)N(C)C(=O)[C@@H](NC(=O)C23CC(NC(C)=O)(C2)C3)C2CC2)OC(C)=O)n1
inactive: NCI-H23 lung 60.2% | NCI-H226 lung 107% | NCI-H322M lung 105% | HOP-62 NSCLC 67.9% | NCI-H460 lung 36.6% | HOP-92 NSCLC 38.5% | A549/ATCC NSCLC 93.5% | 786-0 renal 65% | COLO 205 colon 32.5% | DU-145 prostate 61.6% | K-562 leukemia 14.2% | MALME-3M melanoma 56.4% | MDA-MB-231 breast 57.9% | RXF 393 renal 36.9% | SF-268 CNS 55.6% | SF-295 CNS 82% | SF-539 CNS 42.4% | UACC-257 melanoma 46.2% | M14 melanoma 41%
active: NCI-H522 lung 2.4%
